Assay [1] can be described thus: qHTS assay to identify small molecule antagonists of the sonic hedgehog signaling (Shh) pathway (AID 1259369). Note: nearly all actives have a fitted effect of over 45% in size. Note: potency is the fitted concentration of half-maximal effect. An outline of the steps:
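Luminescence readout: firefly Luc under Gli1 response element in 3T3Gli1-Luc cells (NIH/3T3 clone). Antagonist mode, stimulation by conditioned medium; compound exposure 24hr at 37 C, 5% CO2.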
For orientation: In qHTS, concentration-response curves come from the screen itself.

Assay [2] in a line: qHTS assay to identify small molecule agonists of the androgen receptor (AR) signaling pathway in the presence of an antagonist - cell viability counter screen (AID 1259379; active = well fitted curve in the direction sought with a large enough effect in the repeat runs; an effect the other way counts as inactive or inconclusive; note: nearly all actives have a fitted effect of over 25% in size; note: potency is the fitted concentration of half-maximal effect). An outline of the steps: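 Viability counter screen: CellTiter-Fluor fluorescence, measured in the same wells as the luciferase read-out. MDA-kb2 cells, 3,000/well, with nilutamide at 3.0uM final and compounds at 15 concentrations, 16 hr at 37C, 0% CO2.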

Assay [3] in a line: qHTS assay to identify small molecule antagonists of the estrogen receptor beta (ER-beta) signaling pathway - cell viability counter screen (AID 1259382; active = well fitted curve in the direction sought with a large enough effect in the repeat runs; an effect the other way counts as inactive or inconclusive; note: nearly all actives have a fitted effect of over 55% in size; note: potency is the fitted concentration of half-maximal effect). The method in brief: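 Luminescent ATP read-out (CellTiter-Glo, 30 min, RT) taken in the same wells as the bla reporter assay. HEK293T ER-beta-UAS-bla cells in 2% charcoal-stripped FBS were exposed to compounds with 1nM E2 for 16 hr at 37C.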

The target of assay [4] is Estrogen receptor (Homo sapiens) (UniProt P03372). As to the kind of experiment: qHTS assay to identify small molecule agonists of the estrogen receptor alpha (ER-alpha) signaling pathway in the presence of an antagonist (AID 1259383). Note: top concentration of the series differs between compounds; nearly all actives have a fitted effect of over 15% in size. The method in brief: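 Luciferase luminescence (ONE-Glo, 30min at room temperature) measured in VM7Luc4E2 cells after 22hr compound exposure at 15 concentrations, with 10.0nM ICI-182,780 final present; cells express endogenous ER-alpha and carry four EREs upstream of luciferase.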
Estrogen receptor (Homo sapiens), sequence (P03372 whole entry, looked up): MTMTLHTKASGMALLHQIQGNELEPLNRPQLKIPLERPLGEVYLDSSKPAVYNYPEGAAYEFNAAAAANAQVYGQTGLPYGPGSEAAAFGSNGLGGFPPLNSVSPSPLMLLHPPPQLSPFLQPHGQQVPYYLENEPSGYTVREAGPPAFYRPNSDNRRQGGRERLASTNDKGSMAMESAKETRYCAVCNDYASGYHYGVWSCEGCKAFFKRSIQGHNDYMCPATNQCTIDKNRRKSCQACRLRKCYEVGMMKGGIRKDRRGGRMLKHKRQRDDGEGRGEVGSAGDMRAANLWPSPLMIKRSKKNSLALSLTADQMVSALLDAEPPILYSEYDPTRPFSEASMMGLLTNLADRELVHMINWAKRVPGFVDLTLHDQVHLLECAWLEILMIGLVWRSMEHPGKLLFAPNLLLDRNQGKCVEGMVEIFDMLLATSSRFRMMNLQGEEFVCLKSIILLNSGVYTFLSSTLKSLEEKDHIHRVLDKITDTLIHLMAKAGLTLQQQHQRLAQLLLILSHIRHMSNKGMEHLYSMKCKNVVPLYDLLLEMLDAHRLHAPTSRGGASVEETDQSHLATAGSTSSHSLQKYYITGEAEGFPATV

The nature of assay [5]: qHTS assay to identify small molecule agonists of the estrogen receptor alpha (ER-alpha) signaling pathway in the presence of an antagonist - cell viability counter screen (AID 1259386; active = well fitted curve in the direction sought with a large enough effect in the repeat runs; an effect the other way counts as inactive or inconclusive;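 note: cells exposed to compounds for 22 h at 37 °C before the viability read; nearly all actives have a fitted effect of over 30% in size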; note: potency is the fitted concentration of half-maximal effect). The method in brief:
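Read-out: CellTiter-Fluor fluorescence after 1hr reagent incubation, measured in the same wells as the luciferase readout. VM7Luc4E2 cells were exposed to 15 compound concentrations with 10.0nM ICI-182,780 for 22hr at 37C.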

Assay [6] has as its target Progesterone receptor (Homo sapiens) (UniProt P06401). The assay is described as follows: qHTS assay to identify small molecule agonists of the progesterone receptor (PR) signaling pathway (AID 1346784). Note: nearly all actives have a fitted effect of over 30% in size. An outline of the steps: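 PR-UAS-bla HEK 293T cells (beta-lactamase reporter under UAS) in 2% charcoal-stripped FBS, dosed with 23 nL compound after 6 hr, incubated 16hr at 37C. LiveBLAzer B/G FRET substrate added, fluorescence read after 2 hours.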

A short description of assay [7]: qHTS assay to identify small molecule antagonists of the progesterone receptor (PR) signaling pathway - cell viability counter screen (AID 1346798; active = well fitted curve in the direction sought with a large enough effect in the repeat runs; an effect the other way counts as inactive or inconclusive; note: nearly all actives have a fitted effect of over 50% in size; note: potency is the fitted concentration of half-maximal effect). The method in brief: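 PR-UAS-bla HEK293T cells, 3,000/well in 2% charcoal-stripped FBS medium, dosed with compounds plus R5020 agonist and incubated 16 h at 37C. Viability then measured in the same wells by CellTiter-Glo luminescence after 30 min at RT.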

Assay [8] can be described thus: qHTS assay to identify small molecule agonists of the progesterone receptor (PR) signaling pathway - cell viability counter screen (AID 1346799). Note: nearly all actives have a fitted effect of over 45% in size. Note: potency is the fitted concentration of half-maximal effect. The method in brief:
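Counter screen in the PR-UAS-bla HEK293T wells (2% charcoal-stripped FBS, 16 h compound exposure at 37 C) after the bla read. CellTiter-Glo added, 30 min at room temperature, luminescence read as cell viability.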

The nature of assay [9]: qHTS assay to identify small molecule antagonists of the TGF-beta/Smad signaling pathway - cell viability counter screen (AID 1346824; active = well fitted curve in the direction sought with a large enough effect in the repeat runs; an effect the other way counts as inactive or inconclusive; note: nearly all actives have a fitted effect of over 50% in size). The method in brief: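 Cytotoxicity counter-screen run in the same wells as the beta-lactamase Smad reporter read: CellTiter-Glo luminescence after 30 min at room temperature. HEK 293T SBE-bla cells had 5 hr compound exposure at 37 C with TGF-beta1 (0.25 ng/mL stock).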

The nature of assay [10]: qHTS assay to identify small molecule agonists of the TGF-beta/Smad signaling pathway - cell viability counter screen (AID 1346829; active = well fitted curve in the direction sought with a large enough effect in the repeat runs; an effect the other way counts as inactive or inconclusive; note: top concentration of the series differs between compounds; nearly all actives have a fitted effect of over 45% in size). An outline of the steps: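 In parallel with the Smad reporter read, viability of HEK 293T cells stably carrying SBE-bla is quantified by ATP luminescence following 5 hr compound treatment.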
Assay [11] can be described thus: qHTS assay to identify small molecule agonists of the TGF-beta/Smad signaling pathway (AID 1346859; active = well fitted activation curve with a large enough effect in the signal ratio in the repeat runs, not every such curve was filed as active; the % refers to the signal ratio; note: series mostly up to about 77 µM). The method in brief: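 SBE-bla HEK293T cells plated overnight, then compound exposure for 5 h at 37 C. Beta-lactamase reporter read with LiveBLAzer B/G FRET substrate after 2 h at room temperature, fluorescence at 405 nm excitation, 460/530 nm emission.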
Assay [12] concerns the target Thyrotropin-releasing hormone receptor (Homo sapiens) (UniProt P34981). The assay is described as follows: qHTS assay to identify small molecule antagonists of the thyrotropin-releasing hormone receptor (TRHR) signaling pathway (AID 1346877; active = well fitted inhibition curve with a large enough effect in the repeat runs, not every such curve was filed as active; note: series mostly up to about 51 µM). An outline of the steps:
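HEK293/TRHR cells, 18 h, 37 °C; Ca2+ dye 2 h; cpd 5 min RT; TRH 1 nM final; fluorescence read 3 min, 1 s intervals; 15 concs, triplicate.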

Assay [13] shares this target. As to the kind of experiment: qHTS assay to identify small molecule agonists of the thyrotropin-releasing hormone receptor (TRHR) signaling pathway (AID 1346891). Note: series mostly up to about 58 µM. An outline of the steps: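 HEK293 cells expressing TRHR plated 18 h at 37 C/5% CO2, calcium dye-loaded 2 h at 37 C, then compound added (agonist mode); kinetic calcium fluorescence read 3 min at 1 s intervals; 15 concentrations in triplicate.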

Assay [14] is described as follows: qHTS assay to identify small molecule agonists or antagonists of the thyroid stimulating hormone receptor (TSHR) signaling pathway - wild type cell line counter screen (AID 1259384). The method in brief:
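Counter screen in untransfected Hek293: compounds (15-point titration, triplicate) plus phosphodiesterase inhibitor Ro20-1724 added after 18 h plating; 30 min RT. Intracellular cAMP via competitive d2/cryptate immunoassay, 1 h incubation.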

In assay [15] the target is Thyrotropin receptor (Homo sapiens) (UniProt P16473). As to the kind of experiment: qHTS assay to identify small molecule antagonists of the thyroid stimulating hormone receptor (TSHR) signaling pathway (AID 1259385). Note: nearly all actives have a fitted effect of over 20% in size. An outline of the steps: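 Antagonist mode: compound-treated TSHR-expressing HEK293 cells were stimulated with 1.5 ng/mL TSH (final) in presence of Ro20-1724 for 30 min at RT. HTRF cAMP detection after 1 h; each compound tested at 15 concentrations, triplicate.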
Thyrotropin receptor (Homo sapiens), sequence (P16473 whole entry, looked up): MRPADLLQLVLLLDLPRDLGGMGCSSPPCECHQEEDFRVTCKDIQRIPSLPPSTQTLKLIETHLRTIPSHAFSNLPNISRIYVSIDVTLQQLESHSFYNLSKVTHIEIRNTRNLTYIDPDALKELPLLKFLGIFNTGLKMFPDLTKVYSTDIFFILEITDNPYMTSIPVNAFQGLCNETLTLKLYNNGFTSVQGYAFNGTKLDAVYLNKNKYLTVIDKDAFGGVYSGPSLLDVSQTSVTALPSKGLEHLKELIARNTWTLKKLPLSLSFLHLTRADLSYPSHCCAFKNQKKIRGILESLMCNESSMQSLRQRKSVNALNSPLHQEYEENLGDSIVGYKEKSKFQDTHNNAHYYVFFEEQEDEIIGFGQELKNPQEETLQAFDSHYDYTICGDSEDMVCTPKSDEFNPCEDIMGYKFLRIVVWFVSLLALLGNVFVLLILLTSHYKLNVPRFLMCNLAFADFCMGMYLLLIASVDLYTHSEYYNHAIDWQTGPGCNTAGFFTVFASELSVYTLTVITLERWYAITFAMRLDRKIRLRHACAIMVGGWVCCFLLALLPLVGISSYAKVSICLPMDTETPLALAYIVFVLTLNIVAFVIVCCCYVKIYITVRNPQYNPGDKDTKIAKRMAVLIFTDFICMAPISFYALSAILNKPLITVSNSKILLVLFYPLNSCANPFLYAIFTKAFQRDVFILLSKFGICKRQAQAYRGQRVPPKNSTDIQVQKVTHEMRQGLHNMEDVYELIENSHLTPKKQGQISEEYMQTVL

Assay [16] deals with Progesterone receptor (Homo sapiens) (UniProt P06401). As to the kind of experiment: qHTS assay to identify small molecule antagonists of the progesterone receptor (PR) signaling pathway (AID 1346795; active = well fitted inhibition curve with a large enough effect in the signal ratio in the repeat runs, not every such curve was filed as active; the % refers to the signal ratio; note: potency is the fitted concentration of half-maximal effect). The method in brief: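 PR-UAS-bla HEK293T cells with beta-lactamase reporter under UAS control, in 2% charcoal-stripped FBS, treated with compounds plus 1 nM promegestone (R5020, final) for 16 hr at 37C. Read-out: FRET beta-lactamase substrate fluorescence after 2 hr at room temperature.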
Progesterone receptor (Homo sapiens), sequence (P06401 whole entry, looked up): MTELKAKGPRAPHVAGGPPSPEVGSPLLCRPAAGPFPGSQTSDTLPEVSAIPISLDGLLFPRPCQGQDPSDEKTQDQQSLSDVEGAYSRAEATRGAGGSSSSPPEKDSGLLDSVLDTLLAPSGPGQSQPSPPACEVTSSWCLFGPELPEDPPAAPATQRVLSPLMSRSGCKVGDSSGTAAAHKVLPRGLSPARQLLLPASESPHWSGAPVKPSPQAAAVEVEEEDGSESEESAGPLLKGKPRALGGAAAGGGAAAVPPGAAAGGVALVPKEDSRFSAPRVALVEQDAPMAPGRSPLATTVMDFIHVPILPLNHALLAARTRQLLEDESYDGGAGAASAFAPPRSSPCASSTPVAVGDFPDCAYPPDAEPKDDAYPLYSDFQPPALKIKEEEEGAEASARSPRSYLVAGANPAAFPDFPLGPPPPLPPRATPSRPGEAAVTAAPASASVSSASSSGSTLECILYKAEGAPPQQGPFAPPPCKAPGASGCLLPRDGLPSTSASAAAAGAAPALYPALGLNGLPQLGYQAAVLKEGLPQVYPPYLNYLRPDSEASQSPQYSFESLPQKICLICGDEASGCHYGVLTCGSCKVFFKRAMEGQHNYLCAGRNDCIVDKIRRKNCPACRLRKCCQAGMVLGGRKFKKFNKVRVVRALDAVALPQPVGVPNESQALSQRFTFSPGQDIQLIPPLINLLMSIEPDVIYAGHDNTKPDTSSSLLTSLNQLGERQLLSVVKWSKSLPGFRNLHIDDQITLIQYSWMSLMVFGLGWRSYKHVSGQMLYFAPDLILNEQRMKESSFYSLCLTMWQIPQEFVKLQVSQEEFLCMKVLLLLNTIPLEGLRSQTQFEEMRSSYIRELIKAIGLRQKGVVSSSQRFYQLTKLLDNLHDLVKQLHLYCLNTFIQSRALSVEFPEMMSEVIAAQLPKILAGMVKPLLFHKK

Assay [17] is described as follows: qHTS assay to identify small molecule agonists of the estrogen receptor beta (ER-beta) signaling pathway - cell viability counter screen (AID 1259380; active = well fitted curve in the direction sought with a large enough effect in the repeat runs; an effect the other way counts as inactive or inconclusive; note: nearly all actives have a fitted effect of over 30% in size; note: potency is the fitted concentration of half-maximal effect). An outline of the steps: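 Luminescence read-out (CellTiter-Glo, 30 min, room temp) taken in the same wells as the beta-lactamase reporter assay; ER-beta-UAS-bla HEK293T cells exposed to DMSO-dissolved compounds for 16 hr at 37C in 2% charcoal-stripped FBS medium.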

Assay [18] deals with Androgen receptor (Homo sapiens) (UniProt P10275). As to the kind of experiment: qHTS assay to identify small molecule agonists of the androgen receptor (AR) signaling pathway in the presence of an antagonist (AID 1259381). Note: nearly all actives have a fitted effect of over 15% in size. The method in brief:
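Luciferase read-out (ONE-Glo, 30min room temperature) in MDA-kb2 MMTV-reporter cells; agonist mode run in presence of AR antagonist nilutamide, 3.0uM final. Compounds tested as 15-point series, 16hr exposure at 37C, 0% CO2.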

Where “and” joins values, the source holds several entries; their conditions need not be identical. Equal entries are not always repeated. Records with an inconclusive call do not appear. Some compounds were tested as several samples or in several runs, with calls that do not always agree. Calls of active or inactive are those of the source. Unless noted, calls come from the whole dose curve.

Androgen receptor (Homo sapiens), sequence (P10275 whole entry, looked up): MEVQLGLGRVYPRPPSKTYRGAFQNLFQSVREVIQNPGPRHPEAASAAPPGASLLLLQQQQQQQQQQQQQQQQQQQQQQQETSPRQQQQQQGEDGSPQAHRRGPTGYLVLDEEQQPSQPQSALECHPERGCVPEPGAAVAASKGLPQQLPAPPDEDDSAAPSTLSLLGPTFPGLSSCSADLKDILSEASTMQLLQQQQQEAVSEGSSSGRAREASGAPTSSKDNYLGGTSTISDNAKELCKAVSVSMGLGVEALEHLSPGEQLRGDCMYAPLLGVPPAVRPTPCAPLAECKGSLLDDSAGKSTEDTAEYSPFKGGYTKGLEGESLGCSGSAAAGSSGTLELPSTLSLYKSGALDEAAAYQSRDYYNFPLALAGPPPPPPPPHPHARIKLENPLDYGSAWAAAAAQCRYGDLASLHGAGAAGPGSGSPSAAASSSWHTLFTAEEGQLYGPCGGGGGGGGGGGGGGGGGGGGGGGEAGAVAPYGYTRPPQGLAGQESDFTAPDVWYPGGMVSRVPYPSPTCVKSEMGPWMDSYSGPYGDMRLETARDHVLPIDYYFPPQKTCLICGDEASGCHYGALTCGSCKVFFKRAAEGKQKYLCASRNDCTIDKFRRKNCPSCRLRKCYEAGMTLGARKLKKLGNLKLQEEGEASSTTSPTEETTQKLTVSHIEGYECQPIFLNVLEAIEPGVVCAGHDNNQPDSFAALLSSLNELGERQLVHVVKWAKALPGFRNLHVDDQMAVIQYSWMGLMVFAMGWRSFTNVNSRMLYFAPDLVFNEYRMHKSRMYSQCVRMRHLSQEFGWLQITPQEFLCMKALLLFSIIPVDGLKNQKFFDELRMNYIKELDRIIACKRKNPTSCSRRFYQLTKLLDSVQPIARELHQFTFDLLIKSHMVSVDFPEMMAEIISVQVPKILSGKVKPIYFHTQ
Thyrotropin-releasing hormone receptor (Homo sapiens), sequence (P34981 whole entry, looked up): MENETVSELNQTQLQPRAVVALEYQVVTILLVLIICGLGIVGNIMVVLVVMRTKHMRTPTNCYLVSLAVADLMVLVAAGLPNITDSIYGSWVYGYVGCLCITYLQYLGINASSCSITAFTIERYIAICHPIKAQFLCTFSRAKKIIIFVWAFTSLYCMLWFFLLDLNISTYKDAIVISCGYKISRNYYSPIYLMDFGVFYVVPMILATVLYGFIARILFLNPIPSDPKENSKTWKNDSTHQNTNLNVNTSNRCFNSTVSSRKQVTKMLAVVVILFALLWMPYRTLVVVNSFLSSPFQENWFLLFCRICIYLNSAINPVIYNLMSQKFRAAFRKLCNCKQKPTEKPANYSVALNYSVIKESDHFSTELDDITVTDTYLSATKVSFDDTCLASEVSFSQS

As to `Nc1ccc(Nc2ccccc2)cc1`, the Potency in assay [1] is 4.8 µM (active) and 1.72 µM (active) and 4.33 µM (active); in assay [5], 30.6 µM (active) and 19.3 µM (active). For the same compound, the Potency entry in assay [2], in assay [3], in assay [4], in assay [6], in [7] and in assay [8] was “inactive” each time. Moreover, the Potency entry in assay [9], in [10], in assay [12] and in assay [13] was “inactive” throughout. Also, the outcome in assay [11] was inactive.

For the compound `CC(C)(C)NC(=O)[C@H]1CC[C@H]2[C@@H]3CC[C@H]4NC(=O)C=C[C@]4(C)[C@H]3CC[C@]12C`, the Potency in [1] is 2.7 µM (active) and inactive. The Potency entry in assay [2], in assay [3], in assay [4], in assay [5], in [6] and in assay [7] was “inactive” throughout. For the same compound, the Potency result in [8], in assay [9], in assay [10], in assay [12] and in assay [13] was “inactive” throughout. In addition, the result in assay [11] was inactive.

For `Nc1ccc(Cl)cc1Cl`, the Potency entry in assay [1], in [2], in assay [3], in assay [4], in assay [15] and in assay [5] was “inactive” throughout. Also, the Potency entry in [6], in assay [16], in [7], in assay [9] and in assay [10] was “inactive” each time. For the same compound, the call in [14] and in [11] was inactive.

Take `COC(=O)C1=C(C)NC(C)=C(C(=O)OCCN(C)Cc2ccccc2)C1c1cccc([N+](=O)[O-])c1` (centres undefined): the Potency was 68.2 µM (active) in assay [1]; 60.8 µM (active) in assay [2]; 68.2 µM (active) and 29.8 µM (active) in assay [17]; 60.8 µM (active) in [3]; 54.2 µM (active) and 18.8 µM (active) in [5]; 30.5 µM (active) in assay [7]. In addition, in assay [8], the Potency is 30.5 µM (active). For the same compound, the Potency entry in [4], in [15], in assay [6], in assay [9], in assay [10] and in assay [12] was “inactive” each time. In addition, the Potency result in assay [13] is “inactive”. Further, the call in assay [14] and in assay [11] was inactive.

Regarding `c1cc(N(CC2CO2)CC2CO2)ccc1OCC1CO1` (centres undefined), the Potency is 3.44 µM (active) and 9.69 µM (active) in assay [1]; 54.5 µM (active) in assay [5]; 48.6 µM (active) in assay [16]. The Potency entry in assay [17], in [3], in [4], in assay [15], in assay [6] and in [9] was “inactive” throughout. Also, the Potency result in [10], in assay [12] and in [13] was “inactive” throughout. Besides, the result in [14] and in assay [11] was inactive.

`CCOCCOCCO`: the Potency entry in assay [1], in assay [2], in assay [3], in assay [15], in assay [5] and in assay [6] was “inactive” each time. Besides, the Potency result in [16], in assay [7], in [9], in assay [10], in [12] and in [13] was “inactive” each time. The result in assay [18], in [14] and in [11] was inactive.

In the case of `Nc1ncn([C@@H]2O[C@H](CO)[C@@H](O)[C@H]2O)c(=O)n1`, the Potency is 13.7 µM (active) in assay [1] and 5.45 µM (active) in [17]. In addition, the outcome in assay [18], in [14] and in assay [11] was inactive. Moreover, the Potency result in assay [3], in assay [4], in assay [15], in assay [5], in [7] and in assay [8] was “inactive” in each case. The Potency entry in assay [9], in assay [10], in assay [12] and in assay [13] was “inactive” in each case.

These data come from PubChem BioAssay (Tox21).
